ugtP null kill = compounds lethal to S. aureus RN4220 ugtP deletion mutant. growth inhibition, % (concentration not given with the values). 330,000 compounds, 0.54% hits. OD600 growth, 16 h; in the data active means growth inhibition above about 68%;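 further: plate controls were untreated wells for no effect and antibiotic for full effect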
PrP UTR inh = inhibition of PrP 5' UTR reporter expression; cell-based PrP 5' UTR mRNA reporter, plate reader; inhibition, % (concentration not given with the values); 340,000 compounds, 0.35% hits; in the data active means inhibition above about 52%; further: 0 = median of the neutral control wells
TcdB GH inh = blocks C. difficile toxin B glycohydrolase activity | 350,000 compounds, 0.24% hits | inhibition, % at 9.99 µM | P18177 | TcdB glycohydrolase enzymatic assay, plate reader; in the data active means inhibition above about 10%
Target sequence (P18177 whole entry, looked up): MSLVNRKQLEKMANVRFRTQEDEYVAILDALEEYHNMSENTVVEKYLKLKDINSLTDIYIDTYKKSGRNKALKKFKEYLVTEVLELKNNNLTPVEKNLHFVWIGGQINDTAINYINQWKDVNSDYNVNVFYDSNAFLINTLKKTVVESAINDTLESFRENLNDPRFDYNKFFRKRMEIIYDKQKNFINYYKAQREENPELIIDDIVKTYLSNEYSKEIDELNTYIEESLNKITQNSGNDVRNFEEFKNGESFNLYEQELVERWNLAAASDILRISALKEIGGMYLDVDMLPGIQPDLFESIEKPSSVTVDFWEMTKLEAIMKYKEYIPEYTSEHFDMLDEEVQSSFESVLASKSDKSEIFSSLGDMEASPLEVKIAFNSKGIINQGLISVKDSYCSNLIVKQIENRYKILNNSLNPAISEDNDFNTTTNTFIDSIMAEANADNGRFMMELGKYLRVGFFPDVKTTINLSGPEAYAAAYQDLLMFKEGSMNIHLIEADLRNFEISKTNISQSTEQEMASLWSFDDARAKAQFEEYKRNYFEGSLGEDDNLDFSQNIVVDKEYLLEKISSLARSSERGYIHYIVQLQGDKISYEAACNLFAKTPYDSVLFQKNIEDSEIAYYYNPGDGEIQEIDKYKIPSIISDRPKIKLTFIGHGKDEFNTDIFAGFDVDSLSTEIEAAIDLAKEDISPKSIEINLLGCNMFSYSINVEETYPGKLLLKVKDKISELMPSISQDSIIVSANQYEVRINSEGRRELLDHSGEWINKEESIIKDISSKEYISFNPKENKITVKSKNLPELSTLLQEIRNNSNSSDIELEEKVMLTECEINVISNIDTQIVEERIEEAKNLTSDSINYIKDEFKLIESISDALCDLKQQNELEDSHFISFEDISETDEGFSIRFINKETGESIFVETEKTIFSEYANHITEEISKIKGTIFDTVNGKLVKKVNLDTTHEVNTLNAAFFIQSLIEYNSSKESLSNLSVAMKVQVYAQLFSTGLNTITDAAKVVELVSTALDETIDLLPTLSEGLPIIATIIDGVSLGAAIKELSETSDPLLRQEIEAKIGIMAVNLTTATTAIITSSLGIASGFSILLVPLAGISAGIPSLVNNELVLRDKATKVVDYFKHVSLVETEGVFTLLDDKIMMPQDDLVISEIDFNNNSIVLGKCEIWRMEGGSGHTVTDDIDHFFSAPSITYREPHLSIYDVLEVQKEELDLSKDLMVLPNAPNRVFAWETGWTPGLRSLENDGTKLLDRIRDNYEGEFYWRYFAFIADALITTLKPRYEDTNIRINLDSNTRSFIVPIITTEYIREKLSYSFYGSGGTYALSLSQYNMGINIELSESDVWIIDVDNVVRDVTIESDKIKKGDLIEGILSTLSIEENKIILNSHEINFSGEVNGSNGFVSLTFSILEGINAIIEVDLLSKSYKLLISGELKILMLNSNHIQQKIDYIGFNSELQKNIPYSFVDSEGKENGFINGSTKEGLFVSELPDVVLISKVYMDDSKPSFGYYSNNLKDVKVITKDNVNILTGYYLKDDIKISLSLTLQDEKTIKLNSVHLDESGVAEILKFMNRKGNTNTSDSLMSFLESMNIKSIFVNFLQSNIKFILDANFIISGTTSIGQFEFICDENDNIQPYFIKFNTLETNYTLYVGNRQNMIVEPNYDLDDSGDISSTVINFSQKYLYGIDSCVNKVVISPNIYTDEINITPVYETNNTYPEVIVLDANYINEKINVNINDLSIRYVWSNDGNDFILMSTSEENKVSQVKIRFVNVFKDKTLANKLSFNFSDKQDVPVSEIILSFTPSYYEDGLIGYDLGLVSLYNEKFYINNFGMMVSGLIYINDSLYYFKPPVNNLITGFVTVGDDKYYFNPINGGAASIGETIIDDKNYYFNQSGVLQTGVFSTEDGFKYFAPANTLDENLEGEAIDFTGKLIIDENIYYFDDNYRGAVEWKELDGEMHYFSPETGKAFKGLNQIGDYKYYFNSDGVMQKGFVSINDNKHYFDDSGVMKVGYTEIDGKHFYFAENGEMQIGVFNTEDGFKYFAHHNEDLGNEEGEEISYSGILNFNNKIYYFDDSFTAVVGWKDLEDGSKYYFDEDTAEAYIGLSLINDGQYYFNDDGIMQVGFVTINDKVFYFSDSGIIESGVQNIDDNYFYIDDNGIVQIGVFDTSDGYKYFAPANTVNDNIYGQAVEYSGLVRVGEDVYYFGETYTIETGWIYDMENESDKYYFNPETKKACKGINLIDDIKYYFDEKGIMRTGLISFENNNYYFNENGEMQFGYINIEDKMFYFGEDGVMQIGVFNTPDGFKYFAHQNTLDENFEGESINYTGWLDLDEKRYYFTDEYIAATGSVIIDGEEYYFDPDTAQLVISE
Sa RN4220 lethal = S. aureus RN4220 growth inhibition. OD600, 16 h. inhibition, % (test concentration not listed). AID 1259311. 330,000 compounds, 0.33% hits; in the data active means inhibition above about 85%;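 further: plate controls were untreated cells for no effect and reference antibiotic for full effect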
PfHsp40 rescue = restores yeast growth despite PfHsp40 toxicity | growth rescue, % at 12.5 µM | 340,000 compounds, 0.68% hits | S. cerevisiae expressing PfHsp40, growth rescue, ATP luminescence | AID 504582; in the data active means growth rescue above about 28%, passing the limit was not always enough;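 further: yeast W303a lacking pdr1 and pdr3 grown in galactose medium; growth measured after three days at 30 °C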
Active calls of the source: *; nt = no result shown. A selection: hits, their analogues and other compounds. The true share with any hit is near 1.2%.

SMILES	ugtP null kill	PrP UTR inh	TcdB GH inh	Sa RN4220 lethal	PfHsp40 rescue
COC(=O)C1=C(C(=O)OC)C2N(C)c3ccccc3[C@@]23CC(CO)N(C(=O)NCCBr)C3=N1 (stereo partly drawn)	28	nt	nt	-4	nt
CC(C)(C)c1cc(C(c2cccnc2)N2CCN(CCO)CC2)cc(C(C)(C)C)c1O (stereo not drawn)	81	-19	3	71	30*
CCCC#Cc1ccc([C@H]2[C@@H](CO)N3C(=O)CN(C(=O)NC4CCCC4)C[C@H]23)cc1	nt	nt	-1	nt	nt
Cc1cc(SCC(=O)NCCN2C(=O)CSC2=O)nc2c(C)cccc12	4	-16	nt	6	37*
CC(C)CC(NC(=O)c1nc[nH]c1C(=O)NC(c1ccccc1)c1ccccc1)C(=O)OC(C)(C)C (stereo not drawn)	1	nt	nt	-5	nt
Cc1noc(C)c1S(=O)(=O)Nc1ccc2c(c1)C(=O)N([C@@H](C)CO)C[C@H](C)[C@H](CN(C)Cc1ccc(C(=O)O)cc1)OCCCC[C@H](C)O2	nt	nt	0	nt	nt
CCOC(=O)CC(=O)CSc1nc(C)cc(C)c1C#N	16	-13	nt	0	0
CCCCCCCCC(=O)N1CCN(c2cc3c(cc2F)c(=O)c(C(=O)O)cn3CC)CC1	62	nt	1	36	0
COc1ccccc1N=Cc1c(C)[nH]n(-c2ccc(C)cc2C)c1=O	-2	-16	1	2	58*
O=C(N/N=C/c1c(O)n(-c2ccc(Cl)cn2)c(=O)c2ccccc12)c1ccncc1	-14	-3	nt	2	29*
COc1ccc(-c2sc3ccccc3c2C#CCCO)cc1	nt	-22	1	nt	41*
Cn1c(COc2cccc3ccccc23)nnc1SCC(=O)OC1CCCCC1	92*	-8	1	97*	-1
COc1ccc(-c2nnc(NC(=O)c3cc(Cl)ccc3Cl)o2)cc1	100*	-4	1	7	0
CCCn1c(SCC(=O)N2CCN(C(=O)c3ccco3)CC2)nc2ccccc2c1=O	2	-25	2	0	74*
CCCCCCCCCCC(=O)NNC(=O)c1c(O)c2ccccc2n(CC)c1=O	99*	nt	nt	97*	nt
COc1ccc(-c2cc(=O)oc3c(C)c(O)c(CN(C)C)cc23)cc1	1	-3	nt	7	45*
CC1CCCC(C)N1C(=O)c1ccc2c(c1)S(=O)(=O)c1ccccc1C2=O (stereo not drawn)	3	-25	0	5	70*
ClCC(CNCc1ccccc1)c1ccccc1 (stereo not drawn)	4	-2	12*	3	0
Cc1nn(-c2ccccc2)c(N)c1C1(O)C(=O)N(C(C)C)c2ccccc21 (stereo not drawn)	0	-4	1	4	-2
C[C@H](CO)N1C[C@H](C)[C@@H](CN(C)Cc2ccc(-c3ccccc3)cc2)Oc2ncc(-c3cccnc3)cc2C1=O	nt	nt	0	nt	nt
Cc1nnc(N=c2ssnc2Cl)o1	nt	-20	0	nt	362*
CCCCCCNC(=O)c1cccc(-c2ccc(C)c3ccccc23)n1	90*	-10	0	-4	-1
CC(C)NC(=O)N[C@H]1CC[C@@H](CCNC(=O)C2CC2)O[C@@H]1CO	nt	nt	-5	nt	nt
Cc1cc(C)nc(NN=Cc2cccc([N+](=O)[O-])c2)n1	10	nt	nt	4	nt
CCCC(=O)N1CC2(CCN(C(C)=O)CC2)c2c(n(C)c3cc(OC)ccc23)[C@H]1CO	nt	nt	0	nt	nt
O=C(CC(NS(=O)(=O)c1ccc(Cl)cc1)c1ccco1)NCc1ccco1 (stereo not drawn)	2	-10	nt	6	1
O=C(CNC(=O)c1ccccc1Br)N/N=C/c1ccc(O)cc1	nt	-11	13*	nt	0

Screening data as filed in PubChem.
